In PubChem BioAssay one finds z-score and inhibition data, which are given here for 37 compounds.

Several values for one entry are separate records, joined by “and”; a condition that tells them apart may be missing. Equal values may be shown once. The source holds several records for some structures; these can differ, active in one and inactive in another. Activity calls are given as the source filed them.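 The calls were made as follows, unless noted: active = z-score of at least 1.8 in each of two replicates, scored against plate mean and spread of sample wells; inactive = the rest.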

For orientation: inhibition means the relative decrease from the control value, in per cent.

The first assay can be described thus: galactose survival enhancers in mitochondrial complex I cybrids – cell-based, galactose medium, ATP luminescence, primary screen (AID 1645843).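 Also: positive z means more ATP and so rescue of galactose-driven cybrid death.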 The settings on record: complex I mutant cybrid cells, 72 h, stronger effect = higher value.
Consider `OCCN1CCN(CCCN2c3ccccc3Sc3ccc(C(F)(F)F)cc32)CC1`, for which the z-score was -1.04 (inactive) and -1.87 (inactive) and -0.735 (inactive).

Turning to `NS(=O)(=O)c1cc2c(cc1Cl)NC=NS2(=O)=O`, the z-score was 0.185 (inactive) and 0.555 (inactive).

As for `O=C1C(CCS(=O)c2ccccc2)C(=O)N(c2ccccc2)N1c1ccccc1` (stereo unspecified), the z-score is -0.05 (inactive).

In the case of `Cc1ccc(-c2cc(C(F)(F)F)nn2-c2ccc(S(N)(=O)=O)cc2)cc1`, the z-score is 2.48 (active) and 1.33 (inactive) and 1.65 (inactive).

Regarding `CN[C@H]1CC[C@@H](c2ccc(Cl)c(Cl)c2)c2ccccc21`, the z-score is -1.29 (inactive) and -1.52 (inactive) and -0.69 (inactive).

Regarding `Cc1ccccc1C(OCCN(C)C)c1ccccc1` (stereo unspecified), the z-score was -0.455 (inactive) and 0.28 (inactive) and 1.22 (inactive).

As to `CCc1nc(N)nc(N)c1-c1ccc(Cl)cc1`, the z-score is 0.72 (inactive).

With `COc1cc2nc(N(C)CCCNC(=O)C3CCCO3)nc(N)c2cc1OC` (stereo unspecified), the z-score is -0.01 (inactive) and 0.43 (inactive).

As for `CN(C)CCOC(c1ccc(Cl)cc1)c1ccccn1` (stereo unspecified), the z-score is 1.09 (inactive).

Regarding `Nc1ncn([C@@H]2O[C@H](CO)[C@@H](O)[C@H]2O)c(=O)n1`, the z-score was -1.16 (inactive) and -0.05 (inactive).

For `NCc1ccc(S(N)(=O)=O)cc1`, the z-score was 1.92 (inactive).

Regarding `Cc1ncc([N+](=O)[O-])n1CC(C)O` (stereo unspecified), the z-score is 0.59 (inactive) and 0.27 (inactive).

With `Cc1ccc(C)c(OCCCC(C)(C)C(=O)O)c1`, the z-score is 0.125 (inactive) and 0.18 (inactive).

Regarding `CN1CCCC(n2nc(Cc3ccc(Cl)cc3)c3ccccc3c2=O)CC1` (stereo unspecified), the z-score is -0.51 (inactive).

For `NS(=O)(=O)c1cc2c(cc1C(F)(F)F)NC(Cc1ccccc1)NS2(=O)=O` (stereo unspecified), the z-score was 1.88 (inactive).

`COC1=CC(=O)C[C@@H](C)[C@]12Oc1c(Cl)c(OC)cc(OC)c1C2=O`: the z-score is 1.05 (inactive).

With `Cc1cn([C@H]2C[C@H](N=[N+]=[N-])[C@@H](CO)O2)c(=O)[nH]c1=O`, the z-score is 0.4 (inactive) and 0.685 (inactive).

Consider `CN(CCOc1ccc(CC2SC(=O)NC2=O)cc1)c1ccccn1` (stereo unspecified), for which the z-score was 0.19 (inactive) and 0.27 (inactive).

As to `COc1ccc(OC)c(C(O)CNC(=O)CN)c1` (stereo unspecified), the z-score was 0.54 (inactive).

Turning to `OC(CCN1CCCC1)(c1ccccc1)C1CCCCC1` (stereo unspecified), the z-score is -0.65 (inactive).

For the compound `NC(=O)N1c2ccccc2CC(=O)c2ccccc21`, the z-score is -1.62 (inactive) and -0.18 (inactive).

In the case of `CCCNCC(O)COc1ccccc1C(=O)CCc1ccccc1` (stereo unspecified), the z-score is -1.23 (inactive) and -1.36 (inactive) and -0.68 (inactive).

For `C/C=C/C(=O)N(CC)c1ccccc1C`, the z-score is -0.06 (inactive).

Regarding `CCCCCCNC(=O)n1cc(F)c(=O)[nH]c1=O`, the z-score is 1.85 (inactive).

As for `NC(=O)c1cnccn1`, the z-score is 0.985 (inactive) and -0.015 (inactive).

`COc1ccccc1OCC(O)COC(N)=O` (stereo unspecified): the z-score is 0.945 (inactive).

For `COC(=O)Nc1nc2ccc(C(=O)c3ccccc3)cc2[nH]1`, the z-score is 0.145 (inactive) and 0.665 (inactive) and -1.08 (inactive).

As for `CCn1cc(C(=O)O)c(=O)c2cc(F)c(N3CCN(C)CC3)cc21`, the z-score was 0.7 (inactive) and 0.275 (inactive).

Take `Cn1cnc([N+](=O)[O-])c1Sc1ncnc2nc[nH]c12`: the z-score was -0.21 (inactive) and -1.11 (inactive).

With `c1ccc2[nH]c(-c3cscn3)nc2c1`, the z-score was 0.46 (inactive).

As to `Cc1onc(-c2c(Cl)cccc2Cl)c1C(=O)N[C@@H]1C(=O)N2[C@@H]1SC(C)(C)[C@@H]2C(=O)O`, the z-score is 0.54 (inactive).

`Clc1ccc2c(c1)C(N1CCNCC1)=Nc1ccccc1O2`: the z-score is -1.01 (inactive) and 0.165 (inactive) and -1.17 (inactive).

Consider `CO[C@@]1(NC(=O)Cc2cccs2)C(=O)N2C(C(=O)O)=C(COC(N)=O)CS[C@@H]21`, for which the z-score is -0.58 (inactive).

For the compound `CCc1cccc2c3c([nH]c12)C(CC)(CC(=O)O)OCC3` (stereo unspecified), the z-score is 0.63 (inactive) and -0.035 (inactive).

Consider `CC(C)(C)NCC(O)COc1cccc2c1C[C@H](O)[C@H](O)C2` (stereo partly specified), for which the z-score was 0.01 (inactive).

For the compound `O=S(=O)(O)CCS`, the z-score is 0.905 (inactive).

For the compound `O=c1[nH]cc(F)c(=O)[nH]1`, the z-score was 6.85 (active) and -1.25 (inactive) and 2.99 (active).

A further assay in a line: growth inhibition, single agent or in combination, cell-based, chromothripsis tumors, cisplatin or BGB combos (AID 1671449; in the data active = inhibition above about 80%;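 also: cells exposed for 96 hours; 0% = vehicle DMSO and 100% = killing by high DMSO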). Particulars: LFS_MB_P medulloblastoma cells, at 0.5 µM, stronger effect = higher value.
Consider `CCCCCCNC(=O)n1cc(F)c(=O)[nH]c1=O`, for which the inhibition is -27.2% (inactive) and -12.2% (inactive).

Consider `CCn1cc(C(=O)O)c(=O)c2cc(F)c(N3CCN(C)CC3)cc21`, for which the inhibition was -3.22% (inactive) and -29% (inactive).

Take `Cn1cnc([N+](=O)[O-])c1Sc1ncnc2nc[nH]c12`: the inhibition was -24.5% (inactive) and -18.6% (inactive).

For `O=c1[nH]cc(F)c(=O)[nH]1`, the inhibition was 4.15% (inactive).
